Values joined by “and” are separate entries in the source; they are usually repeats but may differ in a detail not shown here. Identical values can stand only once. Records with an inconclusive call do not appear. Active and inactive are the calls of the source. The call rests on the fitted dose curve.
Experiment: qHTS Assay for Lipid Storage Modulators (AID 1519); on activity change, negative = inhibition: on the % scale 0 is the no-effect control and ±100 the full control effect
Conditions: Drosophila S3 cells, BODIPY lipid droplet/cell ratio, laser cytometry, cells loaded with oleic acid
Excerpt: NIH Molecular Libraries Probe Production Centers Network [MLPCN]
NIH Chemical Genomics Center [NCGC]
Assay Submitter (PI): Beller, Mathias; Max-Planck-Institut fur Biophysikalische Chemie
NCGC Assay Overview: Storing lipids as a reservoir for energy or the anabolism of elementary metabolites is a common feature of probably all cells and is conserved from bacteria to humans. The universal cellular lipid storage organelle is the so-called lipid storage droplet (LD). Although ubiquitous, LDs share a simple structure composed of a hydrophobic core that harbors the storage lipids, which is shielded by a droplet-specific phospholipid monolayer to which proteins are attached. The current model of LD biogenesis involves an incorporation of the lipid core into the membrane leaflets of the endoplasmic reticulum (ER) followed by a subsequent budding-like maturation of a LD, which ultimately pinches off. Once released, LD volume can increase by localized lipogenesis or fusion of existing droplets. Storage lipids are re-mobilized enzymatically by lipase activity. Lipase regulation in the adipocyte is heavily studied and involves multiple components including catecholamine signaling, the LD-associated proteins Perilipin and comparative gene identification-58 (CGI-58) and at least two lipases named hormone sensitive lipase (HSL) and adipocyte triglyceride lipase (ATGL). LD regulation outside of the adipocyte is poorly understood and only few components are known. However, there is an urgent need to learn more about ectopic fat depots as mislocalized storage of lipids, for example in the liver or muscle, is an eminent health problem associated with insulin resistance or the metabolic syndrome. We developed a laser-scanning cytometer assay to enable 1,536-well screening and combined the results of the small molecules screen with an RNAi database based on lipid storage.
NCGC Assay Protocol Summary:
We dispensed 4 uL of cells at 1.25 x 10^6 cells/mL into LoBase Aurora COC 1,536-well plates (black walled, clear bottom) with a bottle-valve solenoid-based dispenser (Aurora) to obtain 5,000 cells/well. Triacsin C (Sigma-Aldrich T-4540), an inhibitor of long-chain fatty acyl CoA synthetase that blocks synthesis of triglycerides, was used as a positive control for lipid under-storage. A total of 23 nL of compound solution of different concentrations were transferred to the assay plates using a Kalypsys pin tool equipped with a 1,536-pin array containing 10-nL slotted pins (FP1S10, 0.457-mm diameter, 50.8 mm long; V&P Scientific). One microliter of oleic acid (400 uM) was added, and the plate was lidded with stainless steel rubber gasket lined lids containing pinholes. […] Fluorescence was detected by excitation of the fluorophores with a 488-nm laser on an Acumen Explorer (TTP Lab Tech). The total intensity in channel 1 (500-530 nm) reflected lipid droplet accumulation. […] The ratio of the total intensity in PMT channel 1 over total intensity of channel 3 was also calculated. Percent activity was computed relative to an internal control (100% inhibited lipid droplet deposition due to the presence of 20 uM Triacsin C), which was added to 32 wells/plate.

[1] = measured here: cell count channel max response
[2] = measured here: lipid channel max response

Compound | activity change, negative = inhibition (at 25.7 µM (top of the series)) | activity change, negative = inhibition (at 57.5 µM (top of the series)) | max response [1] | max response [2]
CN1CCC(=C2c3ccccc3Sc3ccccc32)CC1 | -2.77% (inactive) | 13.8% (inactive) | 3.5% and 5.85% | -0.527% and 23.3%
CC(C)N=C(N)/N=C(\N)Nc1ccc(Cl)cc1 | -2.29% (inactive) |  | -10.3% | -11.8%
Cc1ccnc(NS(=O)(=O)c2ccc(N)cc2)n1 | 2.4% (inactive) | 7.92% (inactive) | -11% and -0.764% | -8.59% and 9.99%
O=C(CCCN1CCC(O)(c2ccc(Br)cc2)CC1)c1ccc(F)cc1 | -4.42% (inactive) |  | -5.85% | -9.42%
Cc1c(N(C)CS(=O)(=O)O)c(=O)n(-c2ccccc2)n1C | 0.216% (inactive) | 9.06% (inactive) | -6.35% and 7.26% | -5.13% and 21%
CC(=O)N(O)CCCCCNC(=O)CCC(=O)N(O)CCCCCNC(=O)CCC(=O)N(O)CCCCCN | -1.65% (inactive) | 6.43% (inactive) | -10.2% and 15.7% | -12.1% and 27.1%
CO/N=C1\CN(c2nc3c(cc2F)c(=O)c(C(=O)O)cn3C2CC2)CC1CN (stereo not given) |  | 8.95% (inactive) | 11% | 24%
COc1cc(OC)cc(OC)c1 |  | 0.768% (inactive) | -0.306% | 3%
Cc1c(C(N)=O)cc([N+](=O)[O-])cc1[N+](=O)[O-] |  | 9.82% (inactive) | 12.8% | 29.3%
CC(C)(CO)[C@@H](O)C(=O)NCCCO |  | 2.51% (inactive) | 21.8% | 22.3%
CCN(CCCCOC(=O)c1ccc(OC)c(OC)c1)C(C)Cc1ccc(OC)cc1 (stereo not given) |  | 3.28% (inactive) | 17.5% | 26.2%
CC(Cc1cccc(C(F)(F)F)c1)NCCOC(=O)c1ccccc1 (stereo not given) |  | -1.3% (inactive) | -3.51% | -2.7%

Source: PubChem BioAssay (NCATS)
